Measurements reported in the supplement of paper PMC9446081.
Screen size: about 39,000 compounds; about 220 (0.56%) showed activity. The entries come from a sample that favours actives as a whole. Values without a mark were called inactive.

System: Escherichia coli K-12 BW25113
Test: relative growth (OD600 normalised to plate interquartile mean) (fraction); higher = less growth inhibition, active = 0.2 or less
Details: 50 µM; LB; incubation time: overnight (16-24 h)
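Also: Wild-type cells incubated without shaking, value is the mean of two biological replicates.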

Row | Structure (SMILES) | relative growth
1 | COc1ccccc1C#Cc1cnc2c(c1)C(=O)N([C@@H](C)CO)C[C@@H](C)[C@@H](CN(C)C(=O)c1ccc3c(c1)OCO3)O2 | 1.03
2 | Cc1c(N)nc([C@H](CC(N)=O)NC[C@H](N)C(N)=O)nc1C(=O)N[C@H](C(=O)N[C@H](C)[C@@H](O)[C@H](C)C(=O)N[C@H](C(=O)NCCc1nc(-c2nc(C(=O)NCCCNCCCCN)cs2)cs1)[C@@H](C)O)[C@@H](O[C@@H]1O[C@@H](CO)[C@@H](O)[C@H](O)[C@@H]1O[C@@H]1O[C@H](CO)[C@@H](O)[C@H](OC(N)=O)[C@@H]1O)c1c[nH]cn1 | 0.0715 (active)
3 | COc1ccc(NC(=O)Nc2ccc3c(c2)C(=O)N([C@@H](C)CO)C[C@H](C)[C@H](CN(C)C(=O)Nc2ccc(OC)cc2)OCCCC[C@H](C)O3)cc1 | 0.996
4 | C[C@H]1CCCCO[C@H](CN(C)C(=O)Nc2ccccc2)[C@@H](C)CN([C@@H](C)CO)C(=O)c2cc(NS(=O)(=O)c3cccs3)ccc2O1 | 1.02
5 | C[C@H]1CN([C@@H](C)CO)S(=O)(=O)c2ccc(C3=CCCCC3)cc2O[C@H]1CN(C)Cc1cncnc1 | 1.02
6 | C[C@H](CO)N1C[C@H](C)[C@H](CN(C)C(=O)Nc2ccc(N3CCN(C)CC3)cc2)OCc2cnnn2CCCC1=O | 0.983
7 | COC1C=COC2(C)Oc3c(C)c(O)c4c(O)c(c(C=NN5CCN(C)CC5)c(O)c4c3C2=O)NC(=O)C(C)=CC=CC(C)C(O)C(C)C(O)C(C)C(OC(C)=O)C1C (centres undefined) | 0.0777 (active)
8 | Cc1noc(C)c1NC(=O)Nc1ccc2c(c1)C(=O)N([C@@H](C)CO)C[C@@H](C)[C@@H](CN(C)S(=O)(=O)c1ccccc1)OCCCC[C@H](C)O2 | 0.998
9 | O=C(CN1CCNCC1)c1ccc(F)cc1 | 1
10 | COc1ccccc1-c1ccc2c(c1)O[C@H](CN(C)C(=O)c1ccncc1)[C@@H](C)CN([C@H](C)CO)S2(=O)=O | 1.01
11 | CCOC(=O)c1ccc(N2NC(=O)/C(=C/c3ccc([N+](=O)[O-])o3)C2=O)cc1 | 0.984
12 | CC(Cc1cccc(C(F)(F)F)c1)NCCOC(=O)c1ccccc1.Cl (centres undefined) | 0.815
13 | Nc1ncn([C@@H]2C[C@H](O)[C@@H](CO)O2)c(=O)n1 | 0.907
14 | O=C(C[C@H]1C[C@H]2c3cc(NC(=O)Cc4ccncc4)ccc3O[C@H]2[C@H](CO)O1)NCCN1CCCCC1 | 1.02
15 | N#CC1C(=O)NC(=O)N=C1Nc1ccccc1 (centres undefined) | 0.981
16 | COc1ccccc1-c1cnc2c(c1)C(=O)N([C@@H](C)CO)C[C@@H](C)[C@H](CN(C)C(=O)c1cccnc1)O2 | 1.02
17 | COCC#Cc1ccc2c(c1)O[C@H](CN(C)C(=O)C1CCCCC1)[C@H](C)CN([C@H](C)CO)S2(=O)=O | 0.988
18 | Cc1noc(C)c1S(=O)(=O)Nc1ccc2c(c1)C(=O)N([C@H](C)CO)C[C@@H](C)[C@@H](CN(C)S(=O)(=O)c1cccs1)O2 | 0.998
19 | CN(C)c1cc(CNCC(C)(C)C)c(O)c2c1C[C@H]1C[C@H]3[C@H](N(C)C)C(=O)[C@H](C(N)=O)C(=O)[C@@]3(O)C(=O)[C@@H]1C2=O | 0.0692 (active)
20 | Cl.O=C1CC2(CCCC2)CC(=O)N1CCCCN1CCN(c2ncccn2)CC1 | 0.0493 (active)
21 | CC1COc2c(N3CCN(C)CC3)c(F)cc3c(=O)c(C(=O)O)cn1c23 (centres undefined) | 0.0447 (active)
22 | C[C@@H]1CCCCO[C@H](CN(C)S(=O)(=O)c2ccc(Cl)cc2)[C@@H](C)CN([C@H](C)CO)C(=O)c2cc(NC(=O)c3ccncc3)ccc2O1 | 1.01

Row | Structure (SMILES) | relative growth
23 | C=CC1=C(C(=O)O)N2C(=O)[C@@H](NC(=O)/C(=N\O)c3csc(N)n3)[C@H]2SC1 | 0.0321 (active)
24 | CC1COc2c(C3(N)CC3)c(F)cc3c(=O)c(C(=O)O)cn1c23.CS(=O)(=O)O (centres undefined) | 0.0476 (active)
25 | O=c1[nH]c(=O)n(C2CC(O)C(CO)O2)cc1I (centres undefined) | 1.06
26 | COc1ccc(S(=O)(=O)Nc2cccc3c2O[C@H](CN(C)S(=O)(=O)c2cn(C)cn2)[C@@H](C)CN([C@H](C)CO)C3=O)cc1 | 1.01
27 | COCCc1nc2c([nH]1)c(=O)n(C)c(=O)n2C | 0.97
28 | CCNC(=O)[C@@H]1[C@@H](CO)[C@@H]2Cn3c(ccc(-c4cccc(C(=O)N(C)C)c4)c3=O)[C@H]1N2 | 1.02
29 | CNC[C@H]1Oc2cc(C#CCN(C)C)ccc2S(=O)(=O)N([C@H](C)CO)C[C@@H]1C | 1.02
30 | Cc1ccc(-c2ccc3c(c2)O[C@@H](CN(C)Cc2cncnc2)[C@H](C)CN([C@H](C)CO)S3(=O)=O)cc1 | 1.01
31 | CCCCC(O)c1ccccc1 (centres undefined) | 0.973
32 | C[C@H]1CN([C@@H](C)CO)C(=O)c2cc(NC(=O)Cn3cnnn3)ccc2O[C@@H]1CN(C)Cc1ccncc1 | 1.02
33 | O=c1nc[nH]c2n[nH]cc12 | 1.03
34 | CN(C)c1ccc(O)c2c1C[C@H]1C[C@H]3[C@H](N(C)C)C(=O)C(C(N)=O)=C(O)[C@@]3(O)C(=O)[C@H]1C2=O | 0.184 (active)
35 | CCC(=O)Nc1ccc2ccccc2c1 | 0.842
36 | C=C1c2cccc(O)c2C(=O)C2=C(O)[C@]3(O)C(O)=C(C(N)=O)C(=O)[C@@H](N(C)C)[C@@H]3[C@@H](O)[C@H]12 | 0.225
37 | C[C@@H]1CCCCO[C@H](CN(C)Cc2ccccc2)[C@@H](C)CN([C@H](C)CO)C(=O)c2cc(NC(=O)C3CCCCC3)ccc2O1 | 0.995
38 | CCC(=O)Nc1ccc(Cl)cc1 | 1
39 | C[C@@H]1CN([C@@H](C)CO)C(=O)c2cc(NS(=O)(=O)c3ccc(F)cc3)ccc2O[C@@H](C)CCCCO[C@@H]1CN(C)C(=O)Nc1ccc2c(c1)OCO2 | 1.01
40 | COc1ccc(S(=O)(=O)Nc2ccc3c(c2)C(=O)N([C@@H](C)CO)C[C@@H](C)[C@H](CN(C)S(=O)(=O)c2cn(C)cn2)OCCCC[C@H](C)O3)cc1 | 0.989
41 | COc1cccc(S(=O)(=O)Nc2ccc3c(c2)[C@@H]2C[C@@H](CC(=O)N4CCCCC4)O[C@@H](CO)[C@@H]2O3)c1 | 0.993
42 | O=C(O)c1cnc(N2CCCC2)nc1 | 1.03
43 | C[C@@H]1CN([C@@H](C)CO)C(=O)Cc2cc(NC(=O)Cc3cn(C)c4ccccc34)ccc2O[C@H]1CN(C)Cc1ccc(C(F)(F)F)cc1 | 1.02
44 | CO[C@@H]1[C@@H](OC(=O)c2ccc(C)[nH]2)[C@@H](O)[C@@H](Oc2ccc3c(c2C)OC(=O)[C@H](NC(=O)c2[nH]cc(CC(=O)Nc4cc5ccc(O[C@@H]6OC(C)(C)[C@H](OC)[C@@H](OC(=O)c7ccc(C)[nH]7)[C@H]6O)c(C)c5oc4=O)c2C)C3)CC1(C)C | 0.0629 (active)
